TEAD-YAP inh: TEAD-YAP interaction inhibition; HEK-TIYL cells, TEAD-Gal4/YAP UAS-luciferase luminescence; inhibition, % at 9.12 µM; 1.4% of 640,000 active; AID 1259422; in the data active means inhibition above about 32%
FBW7 activator: activators of human E3 ligase FBW7; Q969H0; AlphaScreen FBW7–phospho-cyclin E peptide binding, activator screen; normalized activity (activation), % at 26.1 µM; 0.13% of 650,000 active; AID 1259310; in the data active means normalized activity above about 1.9%;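 further: purified mutant Fbw7 with reduced substrate affinity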
MITF primary: human MITF inhibition, primary screen. 0.91% of 650,000 active. inhibition, % at 2.6 µM. AlphaScreen MITF homodimerization, bead proximity signal. O75030; in the data active means inhibition above about 50%
GPR151 ag: activates the human receptor GPR151; AID 1508602; PathHunter beta-arrestin GPR151 cells, luminescence; activation, % at 11.2 µM; 1% of 650,000 active; in the data active means activation above about 4.9%
Target sequence (Q8TDV0 whole entry, looked up): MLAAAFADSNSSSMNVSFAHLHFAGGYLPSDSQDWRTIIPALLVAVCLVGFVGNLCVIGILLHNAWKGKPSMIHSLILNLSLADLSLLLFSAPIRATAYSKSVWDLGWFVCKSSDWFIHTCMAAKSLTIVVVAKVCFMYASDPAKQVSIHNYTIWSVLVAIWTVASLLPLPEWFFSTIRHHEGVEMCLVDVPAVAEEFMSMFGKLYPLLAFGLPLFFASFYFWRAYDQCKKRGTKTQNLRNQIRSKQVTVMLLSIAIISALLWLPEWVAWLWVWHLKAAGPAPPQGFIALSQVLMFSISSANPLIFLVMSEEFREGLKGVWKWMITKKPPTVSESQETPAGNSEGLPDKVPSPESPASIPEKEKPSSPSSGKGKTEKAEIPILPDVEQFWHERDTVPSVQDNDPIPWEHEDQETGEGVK
Large screens that a line does not name were inactive. Compounds with a hit are over-represented: about 3.5% of the library has one in this group of screens.

O=C(NCCCN1CCOCC1)c1ccc2nc(-c3ccco3)c(-c3ccco3)nc2c1	none
C1=Nc2ccccc2SC(c2cccnc2)=C1	TEAD-YAP inh 86.0
O=C(CN1CCC(O)(c2ccccn2)CC1)Nc1ccc(N2CCCC2)cc1	none
N#CCOc1ccc(C2NC(=O)c3ccccc3N2)cc1 (stereo not drawn)	none
COCCCNC(=O)c1ccc2c(c1)N=C(C)c1ccccc1S2	TEAD-YAP inh 62.6
Cc1cc(-c2cnc(N3CCCC3)nc2C2CCCN(C(=O)c3ccco3)C2)on1 (stereo not drawn)	TEAD-YAP inh 51.0
Cc1cc(C(=O)N/N=C/c2cc([N+](=O)[O-])ccc2O)c2ccccc2n1	MITF primary 102
CCOC(=O)c1cccc2c1N[C@@H](c1ccc(C(=O)O)cc1)[C@H]1CC=C[C@@H]21	MITF primary 76
O=C(NC1CCN(C(=S)Nc2ccccc2)CC1)C1CC1	none
CS(=O)(=O)c1ccc2c(c1)nc(N1CCN(CCO)CC1)c1nccn12	none
Cc1ccc(NC(=O)CSc2ccc3ccccc3n2)c(C)c1	TEAD-YAP inh 76
COc1cccc(C(=O)Nc2c3c(nn2CC(=O)NCc2ccccc2)CSC3)c1	none
COCCN=c1scc(-c2cccc3ccccc23)n1/N=C/c1ccc[nH]1	TEAD-YAP inh 42.7
CN(C)/C=C/C=C1\CCC/C(=C\N(C)C)C1=O	MITF primary 52.5
COc1ccc(-c2nc(CSCC(=O)NCC(OC)OC)c(C)o2)cc1	none
CCc1ccc2nc(N3CCC(C(=O)NC(C)C)CC3)sc2c1	TEAD-YAP inh 39.8
CC(C)CC1NC(=O)N(CC(=O)N(C(C)C)C(C)C)C1=O (stereo not drawn)	none
COc1cccc(N2C(=O)CC(N3CCOCC3)C2=O)c1 (stereo not drawn)	none
Fc1ccccc1N1CCN(Cc2nnnn2Cc2cccs2)CC1	none
N#Cc1cc2c(N)c(C(=O)c3ccc4c(c3)OCO4)sc2nc1N	FBW7 activator 5.1
O=C(NCCOc1ccccc1)c1ccc2nc(N3CCOCC3)sc2c1	GPR151 ag 5.8
O=C1N[C@@H](CO)C(=O)N2CCN(C(=O)OCc3ccccc3)C[C@H]12	none
COc1ccc(OC)c(CN2CCC(C(N)=O)CC2)c1	none
O=C(CSc1nc2ccccc2c(=O)n1CCCN1CCCCC1)Nc1nccs1	TEAD-YAP inh 42
COc1ccc(-c2cc3nc4c(c(N5CCC(O)CC5)n3n2)CCCC4)cc1	TEAD-YAP inh 38
Cc1ccc(NC(=O)CN(C)S(=O)(=O)c2ccc(Br)cc2)cc1C	none
COc1ccc(S(=O)(=O)NCCOC23CC4CC(CC(C4)C2)C3)cc1	none
CCOc1cc2c(cc1OCC)C1C(C(=O)N(CC)CC)c3ccccc3C(=O)N1CC2 (stereo not drawn)	TEAD-YAP inh 32
O=[N+]([O-])c1ccc(S(=O)(=O)Nc2ccc(F)cc2)cc1	none
Cc1ccccc1NC(=O)c1ccc(F)c(S(=O)(=O)N2CCN(c3cccc(Cl)c3)CC2)c1	none
COc1cccc(-n2c(SCC(=O)Nc3ccccc3OC)nnc2-c2ccncc2)c1	none
CC(=O)c1cccc(-c2ccc(/C=C3\C(=O)NC(=O)C(C#N)=C3C)o2)c1	none
CCOc1cccc2c1NC(c1ccc(C(=O)O)cc1)C1CC=CC21 (stereo not drawn)	MITF primary 59
CCNC(=O)c1cc2c(=O)n3cccc(C)c3nc2n(Cc2ccco2)c1=N	TEAD-YAP inh 58
CCOC(=O)c1ccc(N=CC2=C(O)c3ccccc3C2=O)cc1	TEAD-YAP inh 48
Cc1ccc(-c2cnn3c(N4CCC[C@H]4CO)ccnc23)cc1	TEAD-YAP inh 96
COc1cccc2c1NC(c1ccc(C(=O)O)cc1)C1CC=CC21 (stereo not drawn)	MITF primary 71.3
O=C(Nc1cccc(C(=O)NC2CC2)c1)C(=O)Nc1ccc2c(c1)OCCO2	TEAD-YAP inh 66
COc1ccccc1N1CCN(Cc2nnnn2Cc2cccs2)CC1	none
CCc1ccc(CN2CCN(C(=O)c3ccc(F)cc3)CC2)cc1	TEAD-YAP inh 36.9
CNC(=O)/C(C#N)=C/c1cc(C)n(-c2ccc(F)cc2)c1C	TEAD-YAP inh 71.2
CC(C)Oc1ccccc1/C=C1/SC(N2CCOCC2)=NC1=O	TEAD-YAP inh 44.9
CCCNc1cc(-c2c(C)nn(C)c2C)nc(N)n1	TEAD-YAP inh 40
COc1ccc(NC(=O)CN(C)CC(=O)Nc2ccccc2Br)cc1Cl	none
